Cruzain inh noDet = blocks cruzain activity in detergent-free assay | Potency, µM, for the others: max response, negative = inhibition, actives largely listed as inhibitors | purified cruzain, Z-FR-AMC fluorescence, no detergent | 200,000 tested, 2.3% active | AID 1476;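 note: plate controls were enzyme without inhibitor for no effect and buffer without enzyme for full effect; nearly all actives have a fitted effect of over 40% in size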
Target sequence (P25779 123-467 limits assumed): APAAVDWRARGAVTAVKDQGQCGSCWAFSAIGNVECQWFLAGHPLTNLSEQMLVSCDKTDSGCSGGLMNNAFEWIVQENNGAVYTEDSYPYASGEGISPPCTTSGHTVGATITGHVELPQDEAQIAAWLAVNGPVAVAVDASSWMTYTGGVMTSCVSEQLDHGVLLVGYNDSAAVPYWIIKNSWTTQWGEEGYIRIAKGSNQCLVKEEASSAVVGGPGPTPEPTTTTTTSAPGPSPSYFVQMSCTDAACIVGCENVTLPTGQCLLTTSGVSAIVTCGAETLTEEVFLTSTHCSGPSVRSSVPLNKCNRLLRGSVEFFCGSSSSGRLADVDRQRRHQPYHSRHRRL
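Purified cruzain at 1.5 nM, pre-incubated 15 min with compound at room temperature in 100 mM sodium acetate pH 5.5, 5 mM DTT, 0.00005% Triton X-100. Reaction started with 2 uM Z-FR-AMC; AMC fluorescence increase over 60 s gives rate.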
Cruzain inh Det = cruzain (T. cruzi) inhibition with detergent | P25779 | purified cruzain, Z-FR-AMC fluorescence, 0.01% Triton | Potency, µM, without a hit: max response, negative = inhibition, actives largely listed as inhibitors | 200,000 tested, 0.43% active;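 note: plate controls were neutral wells for no effect and buffer without enzyme for full effect; nearly all actives have a fitted effect of over 40% in size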
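Steps: dispense cruzain (1.5 nM final) in acetate buffer pH 5.5 with DTT and 0.01% Triton X-100; pin-transfer compounds; incubate 15 min RT; add Z-FR-AMC (2 uM final); read fluorescence every 30 s, using the 60 s intensity change.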
Papain inh = counter-screen for cruzain inhibitors: papain inhibition | shares compounds with Cruzain inh Det | purified papain, Z-FR-AMC fluorescence cleavage | Potency, µM, without a hit: max response, negative = inhibition, actives largely listed as inhibitors | 410 tested, 41% active;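 note: 0% = no-compound wells and -100% = no-enzyme wells; nearly all actives have a fitted effect of over 35% in size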
Target sequence (P00784 whole entry, looked up): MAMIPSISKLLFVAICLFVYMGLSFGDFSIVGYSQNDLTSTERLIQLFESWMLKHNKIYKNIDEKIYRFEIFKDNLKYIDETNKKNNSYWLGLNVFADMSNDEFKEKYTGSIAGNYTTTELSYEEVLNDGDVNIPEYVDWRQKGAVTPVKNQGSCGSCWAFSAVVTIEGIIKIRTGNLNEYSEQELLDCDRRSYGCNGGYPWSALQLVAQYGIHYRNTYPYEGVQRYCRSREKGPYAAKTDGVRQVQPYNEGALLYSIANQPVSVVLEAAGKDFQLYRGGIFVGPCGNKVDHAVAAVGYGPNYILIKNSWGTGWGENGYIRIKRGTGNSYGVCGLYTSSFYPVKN
* marks the source's active call; other numbers are inactive results; ? = inconclusive; . = no result shown. Sampled rows, rich in hits. Any-hit rate of the full collection: about 2.6%. Calls come from the whole dose curve; as a rule, active = well fitted curve in the direction sought with a large enough effect; inconclusive = small, poorly fitted or top-dose-only effect, or another doubt; inactive = no such curve, though single readings can be large; an effect the other way counts as inactive or inconclusive. Potency is the fitted concentration of half-maximal effect.

SMILES	Cruzain inh noDet	Cruzain inh Det	Papain inh
Cc1cc(NC(=O)c2ccc3nc(-c4ccccc4)c(-c4ccccc4)nc3c2)no1	-21%	-5%	.
CCOc1ccc(C(=O)COC(=O)CNC(=O)C2CCCCC2)cc1	.	.	-27%
O=C(Nc1cc(-c2nc3cc(Cl)ccc3o2)ccc1Cl)c1cc([N+](=O)[O-])ccc1N1CCOCC1	-6%	-1%	.
CC(OC(=O)c1ccc(S(=O)(=O)NCc2ccco2)cc1)C(=O)Nc1ccc(Cl)cn1 (stereo unspecified)	-7%	-7%	.
Cc1ccc2[nH]c(=O)c(CN(Cc3cccs3)Cc3nnnn3Cc3ccco3)cc2c1	.	.	-13%
CC1=C(C(=O)Nc2ccccc2)C(c2cc(Br)ccc2F)n2ncc(C(=O)Nc3ccccc3)c2N1 (stereo unspecified)	20µM*	-4%	.
CC(C)(C)c1ccc(S(=O)(=O)c2cnc(SCC(=O)Nc3ccc(F)c(Cl)c3)[nH]c2=O)cc1	-3%	20µM*	2.8µM*
Cc1ccc(NC(=O)CSc2nc(-c3ccco3)nc3cc(=O)[nH]n23)cc1C	-9%	-9%	.
NC(=O)c1ccccc1NC(=O)CN1c2ccccc2S(=O)(=O)c2ccccc21	-8%	-3%	.
CCOc1ccc(C(=O)COC(C)=O)cc1	-7%	2%	.
CNC(=O)c1ccc2nc(-c3cccc(C)c3)c(-c3cccc(C)c3)nc2c1	.	.	-13%
Cc1sc2ncnc(SCC(=O)c3cccs3)c2c1C	?	2%	.
COc1cccc(COC(=O)c2ccc(-c3nnn(Cc4cccc(OC)c4)n3)cc2)c1	-16%	1%	.
Cc1cc(C)cc(OCc2nnc(SCC(=O)N3CCN(c4ccccc4)CC3)o2)c1	?	1%	.
CCOC(=O)CSc1nc(-c2ccc(OC)cc2)cc(C(F)(F)F)c1C#N	-3%	-3%	.
O=c1oc(-c2cccs2)nc2sc3c(c12)CCCC3	?	3%	.
COCC(=O)N1CCC2(CCCN(c3ccccn3)C2)CC1	-10%	1%	.
CCOC(=O)c1ccc(N2C(=O)c3n[nH]c(-c4cccs4)c3C2c2ccc(OCC)cc2)cc1 (stereo unspecified)	?	-3%	.
CCCn1c(SCC(=O)N2CC(=O)Nc3ccccc32)nc2ccccc21	4%	13µM*	11%
CCOC(=O)c1cc(-c2ccccc2)sc1NC(=O)CCN1C(=O)c2ccccc2C1=O	?	-16%	.
CCOC(=O)c1ccc(N2CSC3=C(C#N)C(c4cccs4)CC(=O)N3C2)cc1 (stereo unspecified)	-16%	-9%	2%
Cc1ccc(-c2csc(NC(=O)CCNC(=O)c3ccccc3Cl)n2)cc1	-9%	-7%	.
Cc1cccc(Cn2c(SCc3ccc(C(=O)NCc4cccs4)cc3)nc3ccncc32)c1	?	-7%	.
CC(=O)NC1C(OCc2ccccc2)OC(CO)C(OC(C)=O)C1OC(C)=O (stereo unspecified)	7%	3%	.
Clc1ccc(CO/N=C(\Cn2ccnc2)c2ccc(Cl)cc2Cl)c(Cl)c1	12%	-9%	.
SMILES	Cruzain inh noDet	Cruzain inh Det	Papain inh
COc1cccc(-c2nnc3sc(-c4ccccc4)nn23)c1	?	-8%	.
Cc1ccc2[nH]c(=O)c(CN(CCCO)Cc3nnnn3Cc3ccccc3)cc2c1	.	.	-5%
Cc1ccc(C(=O)Oc2oc(-c3ccco3)nc2C=Nc2ccc(Cl)cc2)cc1	13µM*	4µM*	14µM*
CCOc1ccc(NC(=O)c2sc3ccccc3c2Cl)cc1	5%	-1%	.
Nc1c(C(=O)c2ccc3c(c2)OCO3)sc(Nc2ccccc2F)c1S(=O)(=O)c1ccccc1	?	-4%	.
CN(C)c1ccc(-c2nn3c(-c4cc(-c5ccccc5)n[nH]4)nnc3s2)cc1	.	.	-26%
O=C(CNC(=O)C1CCCCC1)OCC(=O)c1ccc2c(c1)CCC2	.	.	-25%
O=C1CC(N(CCc2ccccc2)C(=S)Nc2ccccc2)C(=O)N1c1ccccc1 (stereo unspecified)	-2%	-1%	.
CCOc1cccc(-c2nn3c(-c4cc(C)[nH]n4)nnc3s2)c1	-4%	1%	8%
c1cc2c3c(c1)ccc1cccc(c13)C2	-4%	3%	.
COC(=O)CSc1nc2ccccc2o1	-1%	8%	.
CCOC(=O)c1c(C)[nH]c2ccc(O)cc12	-14%	2%	.
Cc1ccc(OCC(=O)n2nc(C)cc2C)c(Br)c1	-11%	-3%	.
O=C(c1cc(C(F)(F)F)cc(C(F)(F)F)c1)N1CCC2(CC1)CN(c1ccccn1)C2	10%	-10%	.
COc1cc2ncc3c(-c4ccc(C)cc4)nn(-c4ccc(F)cc4F)c3c2cc1OC	11%	0%	.
O=C(c1ccc(N2C(=O)C3CC=C(Cl)CC3C2=O)cc1)N1CCCCC1 (stereo unspecified)	-3%	-2%	.
CCC(c1nnnn1Cc1ccccc1)N(Cc1ccccc1)Cc1cc2cc(C)ccc2[nH]c1=O (stereo unspecified)	.	.	-6%
CCc1nnc(NS(=O)(=O)c2ccc(NC(=S)NC(=O)c3ccccc3)cc2)s1	-2%	-12%	.
O=C(OCc1cccc2ccccc12)C1CC(=O)N(c2ccccc2)C1 (stereo unspecified)	-1%	-2%	.
Cc1ccc(O/C=C2/Nn3c(nnc3-c3cc(-c4ccccc4)n[nH]3)S2)cc1	.	.	9%
CCCSc1nnc2n(N)c(=O)c3ccccc3n12	-6%	3%	.
COc1ccccc1-n1cc(-c2ccc(C)cc2)nc1S(=O)(=O)CC(=O)Nc1ccccc1C(F)(F)F	12%	2%	.
COc1ccc(OCCCn2c(CCNC(=O)C3CCCCC3)nc3ccccc32)cc1	.	.	-9%
O=S1(=O)CC(NCc2ccccc2)C(Nc2ccccc2)C1 (stereo unspecified)	4%	0%	.
O=C(Nc1nc(-c2ccc(S(=O)(=O)N3CCCCCC3)cc2)cs1)c1cccs1	3.2µM*	-5%	2%
SMILES	Cruzain inh noDet	Cruzain inh Det	Papain inh
COC(=O)CS(=O)(=O)c1nnc([C@H](Cc2ccccc2)NC(=O)OC(C)(C)C)o1	10µM*	7.1µM*	5.6µM*
CCCCN(C(=O)Cn1nnc2ccccc21)C(C(=O)NCCOC)c1ccc(OC)cc1OC (stereo unspecified)	16%	-3%	.
Cc1ccc(CN(Cc2cc3cc(C)ccc3[nH]c2=O)Cc2nnnn2Cc2ccccc2)cc1	.	.	-12%
COc1cc(CN(C(=O)c2ccc(OC(C)C)cc2)C2CCS(=O)(=O)C2)cc(OC)c1OC (stereo unspecified)	?	-2%	.
COc1ccc(NC(=O)C2CCN(S(=O)(=O)c3ccc(OC)c(OC)c3)CC2)c(OC)c1	16%	2%	.
Cc1c(C(=O)OCc2nc3scc(-c4ccccc4)c3c(=O)[nH]2)cccc1[N+](=O)[O-]	?	-5%	.
CC(C)CC(=O)OC1C(N2CCOCC2)c2c(ccc(/C=C/C(=O)N3CCOCC3)c2O)OC1(C)C (stereo unspecified)	?	-24%	14µM*
O=C(Nc1ccc2nc(SCC(=O)N3CCc4ccccc43)sc2c1)c1cccc(Cl)c1	?	-1%	.
CCOC(=O)c1ccc(-c2ccc(/C=N/NC(=O)CN(c3ccccc3Br)S(C)(=O)=O)o2)cc1	18%	-10%	.
O=C(NCCO)c1ccc2nc(-c3ccco3)c(-c3ccco3)nc2c1	13µM*	13µM*	32µM*
COc1cccc(CNC(=O)c2ccc3c(c2)N(Cc2ccc(F)cc2Cl)C(=O)c2ccccc2S3)c1	13µM*	1%	7%
C=C(C)[C@H]1CC[C@]2(CO)CC[C@]3(C)[C@@H](CC[C@H]4[C@@]5(C)CC[C@@H](O)C(C)(C)[C@@H]5CC[C@@]43C)[C@H]12	-16%	-2%	.
Cc1cc(C)cc(N2C(=O)CS(=O)(=O)C23C(=O)N(Cc2ccc(F)cc2)c2ccc(C)cc23)c1 (stereo unspecified)	?	-5%	.

High-throughput results: PubChem BioAssay, National Center for Advancing Translational Sciences (NCATS)
